# Assay outcomes as filed in PubChem.
# Sampled rows, rich in hits. Any-hit rate of the full collection: about 21%.
# RORgamma inh: qHTS for inhibitors of ROR gamma transcriptional activity. 310,000 tested, 5.4% active. Potency, µM (doses to about 53.6 µM), inactives show top-dose activity change, negative = inhibition, actives largely listed as inhibitors. Drosophila S2 Gal4-RORgamma UAS-luciferase reporter, 20 h; also: potency is read from the fitted curve at half-maximal effect; nearly all actives have a fitted effect of over 60% in size
# Target sequence (P51450 whole entry, looked up, the tested form may be a part): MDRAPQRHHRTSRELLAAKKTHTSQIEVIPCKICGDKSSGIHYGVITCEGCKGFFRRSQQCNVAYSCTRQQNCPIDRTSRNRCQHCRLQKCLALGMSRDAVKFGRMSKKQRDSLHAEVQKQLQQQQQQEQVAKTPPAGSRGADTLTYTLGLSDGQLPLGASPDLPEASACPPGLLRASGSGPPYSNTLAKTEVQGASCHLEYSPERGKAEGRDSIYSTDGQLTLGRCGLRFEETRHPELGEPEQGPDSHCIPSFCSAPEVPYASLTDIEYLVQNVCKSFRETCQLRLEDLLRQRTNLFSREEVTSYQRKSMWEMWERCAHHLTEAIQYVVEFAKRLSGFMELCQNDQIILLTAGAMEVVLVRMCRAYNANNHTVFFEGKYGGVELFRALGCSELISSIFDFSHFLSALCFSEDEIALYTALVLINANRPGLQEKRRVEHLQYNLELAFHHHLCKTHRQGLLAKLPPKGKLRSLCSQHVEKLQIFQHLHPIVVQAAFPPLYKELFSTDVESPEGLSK
#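 ROR gamma transcriptional activity was tracked as Gal4-UAS luciferase output in stably transfected Drosophila Schneider cells, with compound added 1 hr before 700 uM copper sulfate induction and a 20 hr ambient-temperature incubation.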
# ELG1 DNA repair: qHTS screen for small molecules that inhibit ELG1-dependent DNA repair in human embryonic kidney (HEK293T) cells expressing luciferase-tagged ELG1; Potency, µM (titrated, usually from 46.1 µM), for the others: at the top dose activity change, negative = inhibition, hits mostly inhibitors; HEK293T ELG1-luciferase reporter, luminescence, 16 h; DNA damage induced by 5-fluorouridine; 330,000 tested, 2.3% active; AID 504467, 2011; also: potency is read from the fitted curve at half-maximal effect; nearly all actives have a fitted effect of over 55% in size
#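 5-Fluorouridine DNA damage + compound/DMSO, 2,000 cells/well, 16 h, 37 °C/5% CO2. ONE-Glo, 30 min RT, luminescence. Readout = decrease in reporter signal.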
# DT40 TDP1 no CPT: qHTS for Inhibitors of human tyrosyl-DNA phosphodiesterase 1 (TDP1): qHTS in cells in absence of CPT; Potency, µM (top dose mostly 46.2 µM), inactives show at the highest dose activity change, negative = growth inhibition, actives largely listed as inhibitors; 420,000 tested, 15% active; DT40 Tdp1-/- hTDP1 cells, no CPT, ATP luminescence, 48 h; also: potency is read from the fitted curve at half-maximal effect; nearly all actives have a fitted effect of over 55% in size
#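 DT40 Tdp1-/-;hTDP1 cells, no CPT (DMSO vehicle only), 400 cells/well; compounds pin-transferred; ≥48 hr, 37 °C; CellTiter-Glo 30 min RT dark, luminescence read.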
# IL1B secr inh: qHTS for Inhibitors of Inflammasome Signaling: IL-1-beta AlphaLISA Primary Screen; 360,000 tested, 4.7% active; activity change, % at 57.5 µM; THP-1 LPS/ATP IL-1B secretion, AlphaLISA, 16 h; hits give low values; in the data active = activity change below about -50%; inconclusive = mostly about -30% to -49%
#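 THP-1 cells pretreated 1 hr with compounds (up to 57.5 uM final), then stimulated with LPS (250 ng/mL final) plus ATP (1.25 mM final); secreted IL-1B measured by AlphaLISA after 16 hr, decreased signal indicating inhibition.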
# DT40 TDP1 CPT: qHTS for Inhibitors of human tyrosyl-DNA phosphodiesterase 1 (TDP1): qHTS in cells in presence of CPT. chicken DT40 Tdp1-/-;hTDP1 cells + 20 nM CPT, ATP luminescence, 48 h. Potency, µM (top dose mostly 46.2 µM), inactives show top-dose activity change, negative = growth inhibition, most hits filed as inhibitors. 420,000 tested, 12% active. AID 686979, 2013; also: potency is read from the fitted curve at half-maximal effect; nearly all actives have a fitted effect of over 55% in size
#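 Chicken DT40 Tdp1-/- cells complemented with human TDP1, 400 cells/well, exposed to compounds plus 20 nM camptothecin for at least 48 h at 37 C; viability read as ATP content by CellTiter-Glo luminescence.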
# Gal4-VP16 FLuc: VP16 counterscreen qHTS for inhibitors of ROR gamma transcriptional activity; Potency, µM (series often up to 53.6 µM), inactives show at the highest dose activity, negative = inhibition, actives largely listed as inhibitors; Drosophila S2 Gal4-VP16 UAS-luciferase, luminescence, 20 h; 310,000 tested, 3.5% active;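 also: Gal4-VP16 expression switched on by copper sulfate through the metallothionein promoter; potency is read from the fitted curve at half-maximal effect; nearly all actives have a fitted effect of over 50% in size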
# * = called active by the depositor; ? = inconclusive; . = no result given; [ ] = remark or other dose. Unless noted, calls follow the shape of the dose curve; as a rule, active = well fitted curve in the direction sought with a large enough effect; inconclusive = small, poorly fitted or top-dose-only effect, or another doubt; inactive = no such curve, though single readings can be large; an effect the other way counts as inactive or inconclusive. % is scaled to controls: 0 for no effect and ±100 for the full control effect.
SMILES,RORgamma inh,ELG1 DNA repair,DT40 TDP1 no CPT,IL1B secr inh,DT40 TDP1 CPT,Gal4-VP16 FLuc
CC1(Cc2ccccc2OC(F)(F)F)C(=O)Nc2ccc(S(=O)(=O)NC3CCCCC3)cc21 (centres undefined),.,.,?,-2,?,.
COC1(C)CCC2OC2(C)CCC2C1CC2(C)C (centres undefined),3%,.,-6%,.,-9%,-2%
CC1CN(CCOc2cccc(Oc3ccccc3)c2)CC(C)O1 (centres undefined),25%[1.91 µM],-10%,?,16,?,-8%
CN1CCN(CCc2nc3cc(NC(=O)COc4ccc(Cl)cc4)ccc3n2C)CC1,0%,8%,?,-18,?,-5%
CC(=O)Nc1ccccc1NC(=O)C/C(C)=N/NC(=O)C(=O)N1CCCCC1,-21%,1%,-2%,0,1%,-13%
O=C(CSc1nc2ccccc2c(=O)n1-c1ccc(F)cc1)Nc1ccc(C(=O)O)cc1,-26%,13%,13%,13,28%,17%
CC(=O)N[C@@H](C(=O)O)C(C)(C)SN=O,12%,.,-6%,.,13%,4%
Cc1cc(NC(=O)COC(=O)C2CC(=O)N(c3cccc(C)c3C)C2)no1 (centres undefined),-2%,-1%,2%,-3,-5%,4%
O=C(Cn1nc(C(F)F)cc1C(F)F)NNC(=S)Nc1ccc(F)cc1,-40%,-1%,-3%,4,0%,-8%
CCN(CC)S(=O)(=O)c1ccc(-c2nnc(SCC(=O)N3c4ccccc4CC3C)o2)cc1 (centres undefined),-24%,0%,21µM*,6,21µM*,?
O=C(Cc1ccccc1)N/N=C/C=C/c1ccccc1[N+](=O)[O-],15%,?,-26%,.,-5%,?
CC(C)NC(=O)Nc1cccc2c1O[C@H](CN(C)S(C)(=O)=O)[C@@H](C)CN([C@H](C)CO)C2=O,.,0%,2%,20,10%,.
CC(C)CC(=O)NC(=S)Nc1ccccc1N1CCCC1,4µM*,-7%,?,36,?,11µM*
CCCCCCCCN1C(=O)[C@H](CC(=O)N2CCSCC2)C[C@@]2(C(=O)OC)CC(C)(C)CC=C12,.,.,16µM*,-20,?,.
CCc1ccc(CNC(=O)C2CCN(c3nc4ccccc4nc3C(F)(F)F)CC2)cc1,.,.,?,.,-15%,.
Cc1nc(CNS(=O)(=O)c2ccc3c(c2)CCCC3)cs1,-9%,-8%,?,17,16µM*,-8%
Cc1ccc(Cl)cc1N1CCN(S(=O)(=O)c2ccc3c(c2)CC(C)N3C(=O)C2CCC2)CC1 (centres undefined),.,.,?,.,-26%,.
CN(c1ccccc1)S(=O)(=O)c1cccc(NC(=O)CSc2ncn[nH]2)c1,?,?,5.8µM*,23,8.2µM*,?
CCOC(=O)[C@H]1[C@H]2COc3ccc(Cl)cc3[C@@H]2N2C(=O)c3ccc(Cl)cc3NC(=O)[C@@]12C,.,-2%,18µM*,-7,?,.
O=C1CNC(=S)N1C1CCCCCC1,11µM*,14%,-7%,6,17%,-24%
COc1ccc(-c2cc3nc(-c4ccccc4)cc(N4CCN(C(C)=O)CC4)n3n2)cc1,.,.,2.6µM*,-5,1%,.
O=C(/C=C/c1ccc2c(c1)OCCO2)c1ccccc1,12%,?,16µM*,?,?,?
Cc1oc(-c2cccc(Br)c2)nc1Cn1c(SCc2cccc(F)c2)nc2cccnc21,.,.,21µM*,.,?,.
C=CCn1c(=N)n(CC(=O)c2ccc(Br)s2)c2ccccc21,-17%,-16%,18µM*,-74*,?,25%
OCc1cnc(SCc2cccc(F)c2)n1Cc1ccc(F)cc1,.,.,?,.,21µM*,.
SMILES,RORgamma inh,ELG1 DNA repair,DT40 TDP1 no CPT,IL1B secr inh,DT40 TDP1 CPT,Gal4-VP16 FLuc
Cc1ccc(S(=O)(=O)N(CC(=O)Nc2ccccc2C(=O)O)c2ccccc2C)cc1,35%,2%,?,45,1%,-5%
O=C(Nc1ccncc1)c1ccc2c(c1)S(=O)(=O)c1ccccc1C2=O,13%,9.2µM*,12µM*,2,15µM*,-7%
COc1ccc(N(CC(=O)N/N=C/c2ccc(N(C)C)cc2)S(=O)(=O)c2ccccc2)cc1,28%,-25%,6%,-10,-22%,-11%
COc1cccc(C(NC(C)=O)c2nc(-c3ccccc3C)cs2)c1 (centres undefined),.,.,?,21,-10%,.
Cc1cccc(N2CCN(C(=O)CNC(=O)c3cccc([N+](=O)[O-])c3)CC2)c1C,?,18µM*,18µM*,-8,?,-2%
CCn1c(SCC(=O)Nc2ccc(OC)cc2)nc2nc3c(cc2c1=O)COC(C)(C)C3,-8%,21µM*,?,0,-21%,-12%
CC(=O)NC(c1ccc(N(C)C)cc1)c1cc(Cl)c2cccnc2c1O (centres undefined),.,.,6.5µM*,61,4.6µM*,.
CCOc1ccc(/C=N/NC(=S)NC2CC3C=CC2C3)cc1 (centres undefined),1µM*,-9%,?,35,?,3.2µM*
NC(=O)c1c(NC(=O)CSc2nnc(Cc3ccccc3)n2Cc2ccco2)sc2c1CCC2,-1%,23µM*,-13%,-5,?,22%
CCCCN(C(C)=O)c1c(CC)nc2ccc(C(=O)NCCOc3ccc(OC)cc3)cn12,.,.,13µM*,-5,?,.
C=CCn1cc(CN2CCC(C(=O)Nc3cccc(-c4cccc(F)c4)c3)CC2)c(C)n1,-1%,4%,16µM*,-9,23µM*,-15%
COc1cccc(CNC(=O)c2ccc(F)c(S(=O)(=O)N3CCCCC3)c2)c1,.,.,?,24,-15%,.
